# Test results taken from the supplement of paper PMC6555819.
# Key:
# Test in all cases: PBM binding z-score (relative to random genomic background probes); higher = stronger binding; sequences stand for … in GC…GCGATTGACAGCGTAGAATGAAGG
# [1] = system: FXR:RXRa (NR concentration 270 nM, RXRa partner concentration 90 nM)
# How it was run: (§1)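 Random background probes are the reference for binding z-scores. These scores derive from regression-normalized fluorescence on custom Agilent 4×180K protein-binding microarrays incubated 1 h with ligand-free nuclear receptor dimers. Binding was detected with antibodies against each partner (one per run).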
# [2] = system: LXRa:RXRa (NR concentration 270 nM, RXRa partner concentration 90 nM)
# How it was run: as §1
# [3] = system: LXRa homodimer (NR concentration 270 nM)
# How it was run: as §1
# [4] = system: LXRb:RXRa (NR concentration 270 nM, RXRa partner concentration 90 nM)
# How it was run: as §1
# [5] = system: LXRb homodimer (NR concentration 270 nM)
# How it was run: as §1
# [6] = system: PPARa:RXRa (NR concentration 270 nM, RXRa partner concentration 90 nM)
# How it was run: as §1
# [7] = system: PPARg:RXRa (NR concentration 180 nM, RXRa partner concentration 90 nM)
# How it was run: as §1
# [8] = system: PPARg:RXRa 270nM:90nM, anti-RXR (NR concentration 270 nM, RXRa partner concentration 90 nM)
# How it was run: as §1
# [9] = system: PPARg:RXRa 30nM:10nM, anti-RXR (NR concentration 30 nM, RXRa partner concentration 10 nM)
# How it was run: as §1
# [10] = system: PPARg:RXRa 90nM:30nM, anti-RXR (NR concentration 90 nM, RXRa partner concentration 30 nM)
# How it was run: as §1
# [11] = system: PPARg:RXRa DBDmut IVT, anti-RXR (DBD mutation: RXRa K156A/R161A, NR concentration 270 nM, RXRa partner concentration 90 nM)
# How it was run: as §1
# [12] = system: PPARg:RXRa IVT, anti-PPARg (NR concentration 270 nM, RXRa partner concentration 90 nM)
# How it was run: as §1
# [13] = system: PPARg DBDmut:RXRa IVT, anti-PPARg (DBD mutation: PPARg1 K132A/R137A, NR concentration 270 nM, RXRa partner concentration 90 nM)
# How it was run: as §1
# [14] = system: PPARg DBDmut IVT, anti-PPARg (DBD mutation: PPARg1 K132A/R137A, NR concentration 270 nM)
# How it was run: as §1
# [15] = system: PPARg homodimer (NR concentration 180 nM)
# How it was run: as §1
# [16] = system: PXR:RXRa (NR concentration 270 nM, RXRa partner concentration 90 nM)
# How it was run: as §1
# [17] = system: PXR homodimer (NR concentration 270 nM)
# How it was run: as §1
# [18] = system: RARa:RXR (NR concentration 270 nM, RXRa partner concentration 90 nM)
# How it was run: as §1
# [19] = system: RARa homodimer (NR concentration 270 nM)
# How it was run: as §1
# [20] = system: RARb:RXRa (NR concentration 270 nM, RXRa partner concentration 90 nM)
# How it was run: as §1
Sequence,PBM binding z-score [1],PBM binding z-score [2],PBM binding z-score [3],PBM binding z-score [4],PBM binding z-score [5],PBM binding z-score [6],PBM binding z-score [7],PBM binding z-score [8],PBM binding z-score [9],PBM binding z-score [10],PBM binding z-score [11],PBM binding z-score [12],PBM binding z-score [13],PBM binding z-score [14],PBM binding z-score [15],PBM binding z-score [16],PBM binding z-score [17],PBM binding z-score [18],PBM binding z-score [19],PBM binding z-score [20]
GGAACGACGGCAAGTTGATAGCAGAGTTTGATGG,-0.255,-0.528,-0.627,-0.839,-0.999,-0.669,0.538,-0.859,-0.288,-0.679,-0.476,-0.312,-0.309,-0.721,-0.705,-0.547,0.0619,-0.23,-0.783,-0.715
TGTCAAACTTCAAAGGTAACGTAAGTATCCACAC,0.417,0.363,-0.174,0.695,0.266,0.877,0.587,0.784,0.906,0.841,-0.251,1.47,0.991,1.2,0.478,0.345,-0.16,0.522,0.335,0.94
AGAACGAGGGCATTGAGTTGATAGCACGGGTGGC,0.832,0.491,-0.273,0.0744,-0.545,1.26,1.02,0.78,-0.308,6.55e-05,2.94,2.27,0.115,-0.519,0.179,2.79,9.1,0.267,-0.274,1.87
CCTACTGCGCCAAGGTCATTGATCAGTCAAAGCA,3.5,3.48,2.13,3.52,0.86,3.75,0.507,1.59,-0.0931,0.819,0.265,0.978,-0.442,-0.653,2.68,3.85,2.48,3.83,1.07,3.51
ACTAATAGTTGAGACGAGGGCAACCGATAGGTTG,0.996,0.527,-0.147,0.288,0.0115,0.669,0.841,-0.0729,0.0984,0.103,-0.206,0.29,-0.296,0.434,-0.0381,2.33,0.121,1.08,-0.0731,1.34
TCATGTAGGTAAAGGTGAAAGTCGAACGATATGA,1.05,1.11,-0.13,1.23,-0.337,3.46,4.4,4.72,4.32,4.81,4.4,4.97,1.57,1.56,0.969,0.939,0.207,1.53,0.733,2.05
TCTTGTAGATCGGCAGGTTAAGAAAGCTGGCCAA,0.24,0.472,-0.48,0.25,-0.432,0.736,-0.656,1.28,2.42,2.02,1.25,0.377,-0.018,-0.268,0.0916,0.349,-0.293,0.55,-0.734,0.257
TCTGCTAGGTCAGTTGCTCAGCTAACGAGCTGCC,0.259,0.241,-0.836,-0.204,-0.131,0.67,-0.489,1.14,0.796,1.19,2.23,2.17,-0.136,0.103,-0.987,-0.163,-1.12,-0.122,-1.62,2.9
ACTATTAGTTGAGACGAAGGCAACCGATAGGTTG,-0.426,-0.372,-0.315,-0.554,0.221,-0.644,0.452,-0.4,-0.441,-0.372,-0.511,-0.28,1.16,0.396,0.149,-0.912,-0.243,-0.552,0.662,-0.23
TCTTGTAGATCAGCAGGTAAAGAAAGCTGGCCAA,0.051,0.0639,-0.443,-0.119,-0.519,0.422,-0.331,0.955,2.5,1.69,1.27,0.386,-0.0476,-0.531,-0.175,-0.0594,-0.358,0.111,0.0298,-0.482
CGAACTAGGTCATCCATGACAGTGAATACATTGA,3.96,2.2,0.578,2.07,0.325,5.09,7.88,6.33,4.18,5.8,8.18,8.57,4.46,1.2,1.67,1.53,0.0131,2.26,0.371,3.98
CTTCCAAGGTCAAGGTCAGTGAAAGAGACTCGAA,7.44,6.06,1.86,4.85,1.61,6.31,6.43,6.37,3.11,5.13,3.34,4.97,0.569,0.303,3.58,4.76,1.05,5.07,0.686,5.83
TCATATCGGTAAAAGGTGAAAGTCGGTGTGGTAA,1.65,1.77,0.323,1.52,0.181,4.23,6.69,6.91,6.64,7.74,3,3.46,0.579,1.77,2.19,1.25,0.807,2.24,1.92,1.97
ATCTCTAGGTAAAGTACAGTGAAAGATCGATAGA,0.412,0.617,0.207,0.131,0.745,0.0903,0.761,0.842,0.832,0.623,2.11,2.03,1.17,1.25,1.14,0.119,0.479,0.369,1.59,0.586
